From the supplement of paper PMC12350171
Structures can show the parent of a compound that is named as a salt. Unmarked numbers belong to inactive results.

Assays:
Conditions in all cases: 20 µM
[1] = test system: Salmonella enterica typhimurium; assay: growth AUC normalised to DMSO control (fraction of control); higher = less growth inhibition, active = hit call of the paper
Procedure, shortened: (§1)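 Hemin and NAD were added to the medium for Haemophilus parainfluenzae. All pathogens, after two anaerobic passages, were inoculated at a starting OD578 of 0.01 into pre-reduced mGAM plates with 20 μM compound and 1% DMSO under breathable seals, and OD578 was read hourly for 24 h in three biological replicates. AUC of each growth curve was obtained with the trapezoidal rule up to the exponential-to-stationary transition and normalised to DMSO controls from the same plate.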

[2] = test system: Shigella flexneri; assay: as above
Procedure, shortened: as §1

[3] = test system: Vibrio cholerae; assay: as above
Procedure, shortened: as §1

[4] = test system: Yersinia pseudotuberculosis; assay: as above
Procedure, shortened: as §1

[5] = test system: P. vulgatus RND KO; assay: growth AUC normalised to DMSO control (median) (fraction of control); higher = less growth inhibition, active = hit call of the paper
Procedure, shortened: (§2)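 Area under the growth curve, calculated by the trapezoidal rule up to entry into stationary phase, was normalised to vehicle wells on the same plate. Strains had been passaged twice overnight without oxygen and then grown in mGAM in 96-well plates from OD578 0.01, each with an approved-drug library compound at 20 μM in 1% DMSO. OD578 was read hourly over 24 h in an anaerobic incubator, and the median of three biological replicates is given.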

[6] = test system: P. vulgatus WT; assay: as above
Procedure, shortened: as §2

[7] = test system: S. enterica typhimurium WT; assay: as above
Procedure, shortened: as §2

[8] = test system: S. enterica typhimurium tolC KO; assay: as above
Procedure, shortened: as §2
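Wherever growth AUC normalised to DMSO control (median) is given: active when median AUC fell below 0.1.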

SMILES | growth AUC normalised to DMSO control [1] | growth AUC normalised to DMSO control [2] | growth AUC normalised to DMSO control [3] | growth AUC normalised to DMSO control [4] | growth AUC normalised to DMSO control [5] | growth AUC normalised to DMSO control [6] | growth AUC normalised to DMSO control [7] | growth AUC normalised to DMSO control [8]
CN(C)C(=N)NC(=N)N [Metformin hydrochloride] | 1 | 1.01 | 1.02 | 0.983 | 1.01 | 0.996 | 1 | 1
C=C1c2cccc(O)c2C(O)=C2C(=O)[C@]3(O)C(O)=C(C(N)=O)C(=O)[C@@H](N(C)C)[C@@H]3[C@@H](O)[C@H]12 [Methacycline hydrochloride] | 0.00318 (active) | 0.0126 (active) | 0.0374 (active) | 0.0389 (active) | 0.0122 (active) | 0.00531 (active) | 0.000703 (active) | 0.00224 (active)
NCCCC[C@H](N[C@@H](CCc1ccccc1)C(=O)O)C(=O)N1CCC[C@H]1C(=O)O [Lisinopril] | 1.01 | 1.02 | 1.04 | 1.01 | 1.05 | 1.04 | 1.01 | 0.997
Cc1cc(C(C)(C)C)c(O)c(C)c1CC1=NCCN1 [Oxymetazoline hydrochloride] | 0.997 | 0.994 | 1 | 1 | 0.994 | 0.988 | 1.01 | 0.985
Cc1c(N)c(=O)n(-c2ccccc2)n1C [Ampyrone] | 0.996 | 0.998 | 0.965 | 0.986 | 1.04 | 1 | 1 | 1
O=c1[nH]c(=O)n([C@H]2C[C@H](O)[C@@H](CO)O2)cc1I [Idoxuridine] | 0.909 (active) | 0.861 (active) | 0.992 | 0.984 | 1.01 | 1.05 | 0.936 | 0.933
C#C[C@]1(O)CC[C@H]2[C@@H]3CCC4=CC(=O)CC[C@@H]4[C@H]3CC[C@@]21C [Norethindrone] | 1.01 | 0.977 | 0.996 | 0.988 | 0.997 | 1.03 | 1.01 | 0.993
O=C(OCC(O)CO)c1ccccc1Nc1ccnc2cc(Cl)ccc12 (stereo not given) [Glafenine hydrochloride] | 0.981 | 0.938 | 0.88 | 0.941 | 1.01 | 0.995 | 0.997 | 0.935
CC1CCc2cc(F)cc3c(=O)c(C(=O)O)cn1c23 (stereo not given) [Flumequine] | 0.00993 (active) | 0.0348 (active) | 0.0549 (active) | 0.0304 (active) | 0.801 | 0.647 | 0.0214 (active) | 0.00721 (active)
CO[C@H]1/C=C/O[C@@]2(C)Oc3c(C)c(O)c4c(O)c(c(/C=N/N5CCN(C)CC5)c(O)c4c3C2=O)NC(=O)/C(C)=C\C=C\[C@H](C)[C@H](O)[C@@H](C)[C@@H](O)[C@@H](C)[C@H](OC(C)=O)[C@@H]1C [Rifampicin] | 0.23 (active) | 0.118 (active) | 1.01 | 0.0362 (active) | 0.0135 (active) | 0.0147 (active) | 0.523 | 0.254
c1ccc([C@H]2CN3CCSC3=N2)cc1 [Levamisole hydrochloride] | 0.99 | 0.967 | 0.981 | 1 | 1.03 | 1.01 | 1 | 1
COc1ccc(C(=O)NCc2ccc(OCCN(C)C)cc2)cc1OC [Itopride] | 0.996 | 1.05 | 1.07 | 1.03 | 1.02 | 1.06 | 1.02 | 1
CC(=O)N[C@@H](CS)C(=O)O [Acetylcysteine] | 1.03 | 1.06 | 1.05 | 1.04 | 1.07 | 1.06 | 1.01 | 0.991
NC(=O)N/N=C/c1ccc([N+](=O)[O-])o1 [Nitrofural] | 0.713 (active) | 0.154 (active) | 0.01 (active) | 0.875 (active) | 0.0943 (active) | 0.254 | 0.902 | 0.818
CCCCNc1ccc(C(=O)OCCOCCOCCOCCOCCOCCOCCOCCOCCOC)cc1 [Benzonatate] | 1.01 | 0.993 | 0.996 | 0.989 | 1.01 | 0.954 | 1 | 1
CC(N)C12CC3CC(CC(C3)C1)C2 (stereo not given) [Rimantadine hydrochloride] | 0.99 | 0.987 | 0.985 | 0.869 | 0.978 | 0.983 | 0.996 | 0.989
O=C1OCCN1/N=C/c1ccc([N+](=O)[O-])o1 [Furazolidone] | 0.391 (active) | 0.0191 (active) | 0.0449 (active) | 0.842 (active) | 0.0122 (active) | 0.00859 (active) | 0.459 | 0.609
CCN(CC)CCNC(C(=O)OCCC(C)C)c1ccccc1 (stereo not given) [Camylofine chlorhydrate] | 0.992 | 0.991 | 0.953 | 0.997 | 1.01 | 1.02 | 1 | 0.973
C[C@@H]1[C@H](O)[C@@H](C)/C=C/C=C/C=C/C=C/C=C/C=C/C=C/[C@H](O[C@@H]2O[C@H](C)[C@@H](O)[C@H](N)[C@@H]2O)C[C@@H]2O[C@](O)(C[C@@H](O)C[C@@H](O)[C@H](O)CC[C@@H](O)C[C@@H](O)CC(=O)O[C@H]1C)C[C@H](O)[C@H]2C(=O)O [Amphotericin B] | 1.02 | 1.1 | 1.05 | 1.02 | 1.04 | 1.1 | 1.01 | 0.988
COc1ccc(Cl)cc1C(=O)NCCc1ccc(S(=O)(=O)NC(=O)NC2CCCCC2)cc1 [Glibenclamide] | 0.984 | 1.02 | 1.03 | 1.01 | 0.953 | 0.956 | 1.01 | 1
Cc1c(Cl)cccc1Nc1ncccc1C(=O)O [Clonixin lysinate] | 1 | 0.989 | 0.94 | 1 | 0.979 | 1 | 1.02 | 0.954
CN(C)CCCN1c2ccccc2Sc2ccc(Cl)cc21 [Chlorpromazine hydrochloride] | 0.996 | 0.983 | 0.877 (active) | 0.985 | 0.924 | 0.903 | 1 | 0.962
COC(c1ccccc1)(c1ccccc1)[C@H](Oc1nc(C)cc(C)n1)C(=O)O [Ambrisentan] | 0.98 | 1.02 | 1.01 | 1.01 | 0.997 | 0.983 | 0.991 | 0.99
COc1ccccc1OCC(O)COC(N)=O (stereo not given) [Methocarbamol] | 0.986 | 0.981 | 0.94 | 0.979 | 0.993 | 1.03 | 1 | 1
CCOc1ccccc1OCC1CNCCO1 (stereo not given) [Viloxazine hydrochloride] | 0.997 | 0.979 | 0.987 | 0.961 | 1 | 0.985 | 0.99 | 0.995
O=C1CN(/N=C/c2ccc([N+](=O)[O-])o2)C(=O)N1 [Nitrofurantoin] | 0.974 | 0.843 (active) | 0.964 | 0.999 | 0.253 | 0.556 | 0.836 | 0.858
CC[N+](C)(CC)CCC[n+]1c(-c2ccccc2)c2cc(N)ccc2c2ccc(N)cc21 [Propidium iodide] | 0.998 | 1.06 | 1.08 | 1.01 | 1.05 | 1.06 | 1.01 | 1
Cc1c(NC(=O)c2cccnc2)c(=O)n(-c2ccccc2)n1C [Nifenazone] | 0.976 | 1 | 1.01 | 1.01 | 0.997 | 1 | 1.01 | 0.996
CCN(CC)CCNC(=O)COc1ccc(OC)cc1 [Mefexamide hydrochloride] | 1 | 0.982 | 0.995 | 1.01 | 0.988 | 0.97 | 1.01 | 0.998
NC[C@H]1O[C@H](O[C@H]2[C@H](O)[C@@H](O[C@H]3O[C@H](CO)[C@@H](O)[C@H](N)[C@H]3O)[C@H](N)C[C@@H]2N)[C@H](N)C[C@@H]1O [Tobramycin] | 0.888 (active) | 0.794 (active) | 0.97 | 0.107 (active) | 1.03 | 1.05 | 0.969 | 0.995
